Reference: PubChem BioAssay (Tox21)
Records with an inconclusive call do not appear. Entries that show only a call come without a potency. The source made the active and inactive calls. Calls come from the whole dose curve; as a rule, active = well fitted activation curve with a large enough effect in the repeat runs; inconclusive = weak or mixed curves; inactive = flat fitted curve, though single readings scatter.

Assay: Caspase-3/7 induction in HepG2 cells by small molecules, qHTS assay (AID 1346978); note: nearly all actives have a fitted effect of over 15% in size
Details: HepG2 caspase-3/7 activation, Caspase-Glo luminescence, 17 h; series mostly up to 92.4 µM
Method in brief: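 Wild-type HepG2 cells, 2,000/well, settled 5 hr at 37 C and 5% CO2, then compound-treated for 17 hr; caspase-3/7 activity read by luminescent Caspase-Glo 3/7 after 30 min at room temperature.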

Row | Structure (SMILES) | Potency | caspase activation
1 | COc1ccc(S(=O)(=O)N2c3ccc(Cl)cc3[C@@](O)(c3ccccc3Cl)[C@H]2C(=O)N2CCC[C@@H]2C(N)=O)cc1OC | inactive | –
2 | CCCCCCCC/C=C\CCCCCCCC(=O)OCCCC | – | 0.919% [at 19 µM] (inactive)
3 | COc1ccc(OC)c(Cl)c1 | inactive | –
4 | N[C@@H](CCC(=O)N[C@@H](CS)C(=O)NCC(=O)O)C(=O)O | – | -1.46% [at 19 µM] (inactive)
5 | CCOC(=O)c1ccc(OC(=O)CCCCCN=C(N)N)cc1 | inactive | –
6 | CC(C)CC(C)CC(C)CC(C)COC(=O)c1ccccc1C(=O)OCC(C)CC(C)CC(C)CC(C)C (configuration not stated) | inactive | –
7 | CC(=C(CCOC(=O)C(C)C)SSC(CCOC(=O)C(C)C)=C(C)N(C=O)Cc1cnc(C)nc1N)N(C=O)Cc1cnc(C)nc1N | inactive | –
8 | COC(=O)C1CC(=O)C(C(=O)OC)CC1=O (configuration not stated) | – | 0.89% [at 8.39 µM] (inactive)
9 | Nc1cccc(O)c1 | inactive | –
10 | CC(C)CCCC(C)(C)O | inactive | –
11 | O=C(NCC(O)CO)c1c(I)c(C(=O)NCC(O)CO)c(I)c(N(CCO)C(=O)CO)c1I (configuration not stated) | inactive | –
12 | CCC(C)NC(N)=O (configuration not stated) | inactive | –
13 | C[C@H](CCC(=O)O)[C@H]1CC[C@H]2[C@@H]3C(=O)C[C@@H]4CC(=O)CC[C@]4(C)[C@H]3CC(=O)[C@]12C | inactive | –
14 | CC(C)OC(=O)CCCCC(=O)OC(C)C | inactive | –
15 | CCCOC(=O)C(C)O (configuration not stated) | inactive | –
16 | O=S(=O)(O)CCN1CCN(CCO)CC1 | inactive | –
17 | CCCCOC(=O)c1ccccc1 | inactive | –
18 | O=C(OCc1ccccc1)C(=O)OCc1ccccc1 | inactive | –
19 | COC(=O)CCc1ccc(OCC(O)CNC(C)C)cc1 (configuration not stated) | inactive | –

Row | Structure (SMILES) | Potency | caspase activation
20 | CCOCCOCCOCC | inactive | –
21 | CO[C@@H]1[C@@H](OC(N)=O)[C@@H](O)[C@H](Oc2ccc3c(O)c(NC(=O)c4ccc(O)c(CC=C(C)C)c4)c(=O)oc3c2C)OC1(C)C | inactive | –
22 | C=Cc1ccccn1 | inactive | –
23 | CCCC/C=C/C=C\C=O | inactive | –
24 | CCCN1C[C@H](CSC)C[C@@H]2c3cccc4[nH]cc(c34)C[C@H]21 | inactive | –
25 | c1ccc2c(c1)ccc1c3ccccc3ccc21 | inactive | –
26 | CCO[Si](CCCS)(OCC)OCC | inactive | –
27 | COC(=O)CCCCCCCC(=O)OC | inactive | –
28 | O=C(O)c1cc(Cl)cc([N+](=O)[O-])c1Cl | inactive | –
29 | O=C1CCCC(=O)O1 | inactive | –
30 | CC1=C(C(=O)O)N2C(=O)[C@@H](NC(=O)[C@H](N)c3ccc(O)cc3)[C@H]2SC1 | inactive | –
31 | CC(CC=O)CCCC(C)(C)O (configuration not stated) | inactive | –
32 | O=C1O[C@@H]2[C@@H](O)[C@H](O)O[C@@H]2[C@H]1O | inactive | –
33 | COCCc1ccc(OCC2CO2)cc1 (configuration not stated) | inactive | –
34 | Cc1ccc2ccc(Cl)cc2n1 | inactive | –
35 | c1ccc2nccnc2c1 | inactive | –
36 | COc1cc(C(=S)N2CCOCC2)cc(OC)c1OC | inactive | –
37 | COCCOCCOCCOCCO | inactive | –
